Source: PubChem BioAssay
The list is not random: actives were taken first. Their share in the collection is about 11%.
USP17 block: inhibitors of human USP17 deubiquitinase. 47,000 compounds, 6.5% hits. purified USP17, Ub-rhodamine cleavage fluorescence, 3 h. AID 1645855, 2021. Ubiquitin carboxyl-terminal hydrolase 17-like protein 5 (Homo sapiens), A8MUK1. inhibition, % at 50 µM
USP28 block: inhibitors of human USP28 deubiquitinase | Ubiquitin carboxyl-terminal hydrolase 28 (Homo sapiens), Q96RU2 | purified USP28, Ub-rhodamine cleavage fluorescence, 30 min | inhibition, % at 25 µM | 47,000 compounds, 3% hits | AID 1645857, 2021
Target sequence (Q96RU2 whole entry, looked up): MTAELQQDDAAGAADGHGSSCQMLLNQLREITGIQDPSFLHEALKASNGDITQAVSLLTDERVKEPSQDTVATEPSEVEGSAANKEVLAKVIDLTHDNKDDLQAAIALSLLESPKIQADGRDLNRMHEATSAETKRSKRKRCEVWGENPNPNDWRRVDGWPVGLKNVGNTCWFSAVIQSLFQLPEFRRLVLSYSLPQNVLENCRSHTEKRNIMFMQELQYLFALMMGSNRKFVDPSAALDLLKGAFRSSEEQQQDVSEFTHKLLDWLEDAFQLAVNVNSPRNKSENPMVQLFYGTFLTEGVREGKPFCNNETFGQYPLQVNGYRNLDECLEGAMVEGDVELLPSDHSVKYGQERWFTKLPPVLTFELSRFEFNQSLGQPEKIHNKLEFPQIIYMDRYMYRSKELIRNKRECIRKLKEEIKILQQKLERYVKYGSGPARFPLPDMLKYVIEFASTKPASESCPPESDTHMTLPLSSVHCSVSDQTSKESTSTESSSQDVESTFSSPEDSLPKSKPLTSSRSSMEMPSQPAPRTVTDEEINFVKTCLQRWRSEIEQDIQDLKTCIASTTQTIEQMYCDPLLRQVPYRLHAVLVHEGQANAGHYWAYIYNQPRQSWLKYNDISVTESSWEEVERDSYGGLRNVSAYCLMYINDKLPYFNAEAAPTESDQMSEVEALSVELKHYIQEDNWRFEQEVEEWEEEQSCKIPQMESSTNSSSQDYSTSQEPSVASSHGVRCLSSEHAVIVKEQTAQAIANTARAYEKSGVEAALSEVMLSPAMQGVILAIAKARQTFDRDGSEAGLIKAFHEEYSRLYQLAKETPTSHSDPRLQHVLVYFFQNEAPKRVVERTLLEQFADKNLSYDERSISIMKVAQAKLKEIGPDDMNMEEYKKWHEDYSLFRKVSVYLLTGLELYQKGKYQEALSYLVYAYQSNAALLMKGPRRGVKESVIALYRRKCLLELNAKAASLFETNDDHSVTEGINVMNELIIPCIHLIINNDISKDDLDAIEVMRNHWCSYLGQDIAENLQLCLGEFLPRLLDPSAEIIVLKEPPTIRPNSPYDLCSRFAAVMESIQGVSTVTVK
USP30 block: inhibitors of human USP30 deubiquitinase; purified USP30, Ub-rhodamine cleavage fluorescence; inhibition, % at 25 µM; 47,000 compounds, 5.3% hits; AID 1645860, 2021
OTUD3 inh: inhibitors of human OTUD3 deubiquitinase; OTU domain-containing protein 3 (Homo sapiens), Q5T2D3; purified OTUD3, Ub-rhodamine fluorescence, 2 h; inhibition, % at 25 µM; 47,000 compounds, 0.7% hits; AID 1645858, 2021
Starred values were filed as active, the others as inactive; i = inactive; . = no result given. Rule as the data show it: active = inhibition above about 30%; inactive = the rest.

SMILES | USP17 block | USP28 block | USP30 block | OTUD3 inh
COc1ccc(CN[C@H]2[C@H](O)[C@H](O)C[C@@H]2c2cncnc2)cn1 | -6 | 20 | -19 | 4
COc1cc(OCC(=O)NC(C)C)cc2c1C(=O)O[C@@H](C)CCCC(=O)CCCCC2 | 4 | 7 | 13 | 11
CCCCCCCCCCCCCCCc1cc(O)cc(O)c1C(=O)O | 89* | 53* | 56* | 36*
CCc1cc(C2CCCN2C(=O)Cc2ccccc2F)on1 (stereo not drawn) | -4 | -6 | -1 | -1
COc1ccc(Sc2cc(C(F)(F)F)nc(-c3ccccn3)n2)cc1 | -6 | 1 | 17 | 0
COc1ccc(C(=O)CN2C(=O)N(c3cccc(C)c3)S(=O)(=O)c3ccccc32)cc1 | -11 | -2 | 1 | -4
O=S(=O)(c1ccc(-c2ccc(Cl)cc2Cl)cc1)C1CCNCC1 | 7 | 44* | 45* | 9
CC1CCCN(C(=O)c2cn(-c3ccc(S(=O)(=O)N4CCCC(C)C4)cn3)cn2)C1 (stereo not drawn) | 6 | 10 | 38* | 11
CCOC(=O)c1nc(Nc2ccc(OC)c(Cl)c2)c2ccccc2n1 | 74* | 17 | 49* | 11
CC1CS(=O)(=O)N(c2ccc(C(=O)NCc3ccc(F)cc3)cc2)C1=O (stereo not drawn) | -1 | 5 | 17 | 11
Cc1ccccc1C(=O)Nc1cc(=O)[nH]c2nc(CCc3ccccc3)nn12 | 2 | 1 | -11 | 3
CCCn1c2ccccc2n2cc(-c3ccc(-c4ccccc4)cc3)nc12 | 34* | 17 | 2 | 9
COc1ccc(-c2ocnc2C(=O)Nc2ccc(C)c(F)c2)cc1 | -2 | . | . | -9
COc1cc(-c2noc(-c3ccccc3C)n2)ccc1OCC(=O)NC(C)C | 21 | 9 | 33* | 17
CCCCCCCc1cc(OC(=O)c2c(CCCCCCC)cc(O)cc2O[C@@H]2O[C@H](CO)[C@H](O)[C@H](O)[C@H]2O)cc(O)c1C(=O)O | 102* | 100* | 108* | 100*
O=C(NC1CCCC1)C(c1ccc(Cl)cc1)N(Cc1ccccc1F)C(=O)c1ccco1 (stereo not drawn) | 19 | 2 | 37* | 17
Cc1ccc2[nH]c(=O)c(CN(Cc3cccnc3)C(=O)c3cccc(Cl)c3)cc2c1 | 9 | 7 | 51* | 25
Cc1cc(C(=O)Nc2ccc3nc(N4CCN(c5ncccn5)CC4)cc(C)c3c2)ccc1[N+](=O)[O-] | 73* | 1 | 25 | -3
COc1ccc(-c2nnc(SCCC(C)=O)n2CCc2ccccc2)cc1 | 8 | -8 | -9 | -11
CNC(=O)[C@@H]1C[C@@H]2CN(C(=O)Nc3ccc(C)cc3)CCN2[C@@]12C(=O)Nc1ccccc12 | 8 | 14 | 18 | 0
COc1ccc2nc(C(=O)N3CCN(c4ccc(F)cc4)CC3)cn2n1 | -1 | 4 | 1 | 4
O=C(Cc1ccc(Cl)cc1)Nc1cc(-c2ccccn2)no1 | 40* | 1 | 5 | 0
O=C(Cn1c(Cc2ccccc2)nc2ccccc21)N1CCc2ccccc21 | 26 | 5 | 32* | 0
Cc1[nH]c2ccc(C(=O)N3C[C@@H](O)[C@H](N4CCCC4)C3)cc2c1C | -4 | 4 | 7 | 3
N#CCc1nc2sc3c(c2c(=O)[nH]1)CCCC3 | -160 | -200 | i | -154
SMILES | USP17 block | USP28 block | USP30 block | OTUD3 inh
COc1cc(-c2c(NC(=O)c3ccc([N+](=O)[O-])cc3)n(C)c3ccccc3c2=O)cc(OC)c1OC | 22 | 12 | 31* | 14
COC(=O)C1Cc2ccccc2CN1Cc1c(O)ccc2ccccc12 (stereo not drawn) | 0 | -11 | -12 | 6
N#Cc1c(-c2ccccc2Cl)c2c([nH]c1=O)-c1ccccc1CC2 | 10 | 0 | -8 | -9
O=C(CCCCn1c(=O)c2ccccc2n(CC(=O)Nc2ccc(Br)cc2F)c1=O)NCc1ccco1 | -134 | -250 | i | -172
CC1Oc2ccc(NC(=O)c3cccc(S(=O)(=O)N4CCc5ccccc5C4)c3)cc2NC1=O (stereo not drawn) | 31* | 10 | -14 | -6
CC(C)(C)C(=O)COC(=O)c1c2c(nc3ccccc13)CCCCC2 | 11 | 2 | 6 | 3
O=C(NCc1ccco1)c1ccc(Cn2c(SCc3ccccc3)nc3ccncc32)cc1 | 88* | 72* | 74* | 75*
COCCn1ccc2nc(C)c(C(=O)NCc3ccccc3F)cc2c1=O | 1 | -4 | -3 | -2
COc1ccc2nc(C(=O)N3CCN(c4ccccc4F)CC3)cn2n1 | -1 | 3 | 16 | 4
COc1cc(OC)cc(N2C(=O)N(CC(=O)c3ccc(Br)cc3)c3ccccc3S2(=O)=O)c1 | 30* | 11 | 23 | -5
Cc1ccc(NC(=O)Nc2ccc(C)n(CC(=O)Nc3ccccc3)c2=O)cc1 | 89* | . | . | 4
CCOC(=O)c1ccc2nc(NC(=O)c3cc(-c4ccc(OC)cc4)on3)sc2c1 | 5 | -6 | -1 | -5
COc1cccc(C(=O)N[C@@H]2CC[C@@H](Oc3cccc(F)c3)[C@H](O)[C@H]2O)c1 | -1 | -1 | -1 | 4
COCCN1C(=O)c2ccccc2C(C(=O)Nc2cc(C)ccn2)C1c1cccs1 (stereo not drawn) | 9 | 7 | 33* | 7
O=C(CCc1ccccc1)N1CCN(c2cc(-c3cccnc3)[nH]n2)CC1 | 16 | 14 | 30* | 13
COc1ccc(CNC(=O)CCCc2nnc3c(=O)n(-c4cc(C)cc(C)c4)ccn23)cc1 | 39* | 9 | -1 | 24
CCN(CC)c1ccc(C(=O)CN2CCC(S(=O)(=O)c3ccc(-c4ccco4)cc3)CC2)cc1 | 31* | 10 | -10 | 2
Cc1ccc(Nc2nc(C(=O)NCc3ccccc3)cc3occc23)cc1 | 32* | 0 | -64 | -7
CN(C)c1ccc(-c2noc(C(=O)NCc3ccccn3)n2)cc1 | 45* | 14 | 8 | 1
COc1ccc(F)cc1C(=O)N1CCOC(c2nc(C)cc(=O)[nH]2)C1 (stereo not drawn) | 2 | -8 | -8 | -1
Cc1cc2nc(C(C)NC(=O)c3cc(C4CC4)nn3C)cc(=O)n2[nH]1 (stereo not drawn) | 7 | 10 | 36* | 16
Cn1c(=O)c2c(-c3ccccc3)n(-c3ccc4c(c3)OCCO4)cc2n(C)c1=O | 32* | -16 | -52 | -16
CC(C)(C)C(=O)C1C2C(=O)N(Cc3ccccc3)C(=O)C2C2c3ccccc3C=CN12 (stereo not drawn) | 56* | -12 | -95 | -20
Cc1cc(=O)[nH]c2cc(-c3ccccc3)nn12 | 11 | 3 | 38* | 13
Cc1ccc(NC(=O)c2cc(Cl)cc(Cl)c2)cc1S(=O)(=O)N1CCCCCC1 | -7 | -5 | -8 | -2
CCC(=O)Nc1ccc(-c2nc(Cn3cc(C)cn3)c(C)o2)cc1 | -7 | 55* | -29 | -10
Cc1nn(-c2ccccc2)c2c1N=C1C(Cl)=CC(Cl)=CN1C21C(=O)Nc2ccccc21 (stereo not drawn) | 82* | 50* | 15 | 12
COCCn1c(SCC(=O)c2ccc(F)cc2)nc2ccccc21 | 36* | 1 | 10 | 23
